From PubChem BioAssay (Tox21)
Several values for one entry are separate records, joined by “and”; a condition that tells them apart may be missing. Equal entries are not always repeated. Inconclusive results are not listed. Where a call stands in place of a potency, no number is given. Activity calls are given as the source filed them. Unless noted, calls come from the whole dose curve; as a rule, active = well fitted curve in the direction sought with a large enough effect in the repeat runs; inconclusive = weak or mixed curves; inactive = no such curve, though single readings can be large; an effect the other way counts as inactive or inconclusive.

What was measured:
[1] = biological target: Retinoic acid receptor RXR-alpha (Homo sapiens) (UniProt P19793); test: qHTS assay to identify small molecule agonists of the RXR signaling pathway (AID 1159527; calls by dose curve; note: nearly all actives have a fitted effect of over 35% in size)
Method in brief: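 Agonist mode; 9-cis retinoic acid positive control. HEK 293T UAS-bla reporter cells, 2% charcoal-stripped FBS, 16 hr compound exposure at 37 C/5% CO2. LiveBLAzer B/G FRET substrate 2 hr RT; ex 405, em 460/530 nm.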

[2] = qHTS assay to identify small molecule agonists of the RXR signaling pathway - cell viability counter screen (AID 1159529); note: series mostly up to about 77 µM; nearly all actives have a fitted effect of over 50% in size
Method in brief: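 Luminescence from CellTiter-Glo (30 min, RT) measured viability in the same wells as the beta-lactamase reporter readout. Cells: GeneBLAzer RXR-alpha HEK 293T, 2% charcoal-stripped FBS. Compound exposure 16 hr, 37 C.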

[3] = qHTS assay to identify small molecule antagonists of the retinoid acid receptor (RAR) signaling pathway - cell viability counter screen (AID 1159551); note: nearly all actives have a fitted effect of over 35% in size
Method in brief: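 Following overnight attachment, C3RL4 reporter cells received DMSO-dissolved compounds and then retinol (1 uM final). Six hours later at 37 C, ATP content was measured by CellTiter-Glo luminescence.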

[4] = qHTS assay to identify small molecule antagonists of the retinoic acid receptor (RAR) signaling pathway (AID 1159552; note: nearly all actives have a fitted effect of over 50% in size)
Method in brief: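 Luminescence from a RARE luciferase reporter in C3RL4 cells served as read-out. Cells received compounds together with 1 uM final retinol and incubated 6 hr at 37 C before detection reagent was added for 30 min at room temperature.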

[5] = qHTS assay to identify small molecule agonists of the retinoic acid receptor (RAR) signaling pathway (AID 1159553)
Method in brief: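 Cell line C3RL4, RARE luciferase reporter. Treatment: compounds in DMSO, 6 hr, 37 C, 5% CO2, after overnight plating. Detection: luminescence, 30 min RT after reagent.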

[6] = qHTS assay to identify small molecule antagonists of the estrogen related receptor signaling pathway with the pleiotropic PPARgamma coactivator (PGC) cell viability counter screen (AID 1224822;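 note: series mostly up to about 46 µM; viability read after 17.5 h compound exposure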)
Method in brief: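 qHTS format, DMSO compound stocks pin-transferred onto PGC/ERR cells 6 h after plating; 17.5 h exposure at 37 C, then CellTiter-Fluor fluorescence.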

[7] = qHTS assay to identify small molecule antagonists of the estrogen related receptor (ERR) signaling pathway from Tox21 library - cell viability counter screen (AID 1224834); note: nearly all actives have a fitted effect of over 30% in size
Method in brief: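 Viability readout (CellTiter-Fluor fluorescence, 30 min at 37 C) multiplexed with the ERR assay; cells treated 17.5 h at 37 C with compounds delivered in DMSO.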

[8] = biological target: Luciferin 4-monooxygenase (Photinus pyralis) (UniProt P08659); test: qHTS assay to identify small molecule inhibitors of firefly luciferase (AID 1224835); note: series mostly up to about 120 µM; nearly all actives have a fitted effect of over 25% in size
Method in brief: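 Inhibition of purified Photinus luciferase is measured by luminescence. Substrate levels (D-luciferin, ATP) sit at their KM values. Each compound is tested in a concentration series.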

[9] = qHTS assay to identify small molecule agonists of the constitutive androstane receptor (CAR) signaling pathway - cell viability counter screen (AID 1224836); note: series mostly up to about 92 µM; nearly all actives have a fitted effect of over 45% in size
Method in brief: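 Viability read-out: CellTiter-Fluor fluorescence after 23 h compound exposure at 37 C/5% CO2 in double-stable HepG2-CYP2B6-hCAR cells, with PK11195 present at 0.75 uM final; compounds tested in 15-point titration.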

[10] = qHTS assay to identify small molecule antagonists of the constitutive androstane receptor (CAR) signaling pathway - cell viability counter screen (AID 1224837); note: series mostly up to about 92 µM; nearly all actives have a fitted effect of over 45% in size
Method in brief: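 Fluorescence from CellTiter-Fluor served as the viability signal. Human hepatoma HepG2 cells stably bearing hCAR and CYP2B6-2.2kb received compound plus CITCO (50 nM final) for 23 hr.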

[11] = biological target: Nuclear receptor subfamily 1 group I member 3 (Homo sapiens) (UniProt Q14994); test: qHTS assay to identify small molecule antagonists of the constitutive androstane receptor (CAR) signaling pathway (AID 1224838);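 note: HepG2 cells stably expressing hCAR with CYP2B6 luciferase reporter stimulated by CITCO; nearly all actives have a fitted effect of over 40% in size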
Method in brief: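 Quantitative HTS in double-stable HepG2-CYP2B6-hCAR cells. After 4 h plating, cells get compound (15 concentrations) and CITCO at 50 nM final, incubate 24 h at 37 C, then ONE-Glo luminescence is read.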

[12] = biological target: Nuclear receptor subfamily 1 group I member 3 (Homo sapiens) (UniProt Q14994); test: qHTS assay to identify small molecule agonists of the constitutive androstane receptor (CAR) signaling pathway (AID 1224839); note: nearly all actives have a fitted effect of over 15% in size; note: potency is the fitted concentration of half-maximal effect
Method in brief: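 Luminescence read-out (ONE-Glo, 30 min, room temperature) from double-stable HepG2-CYP2B6-hCAR cells exposed 24 h to 15-point compound series in presence of 0.75 uM PK11195 final.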

[13] = qHTS assay to identify small molecule antagonists of the estrogen related receptor signaling pathway with the pleiotropic PPARgamma coactivator (PGC) from Tox21 10K library - cell viability counter screen (AID 1224840; active = well fitted cell-killing curve with a large enough effect in the repeat runs, not every such curve was filed as active; note: nearly all actives have a fitted effect of over 40% in size)
Method in brief: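 Compounds in DMSO, alongside positive and negative controls, were pinned onto PGC/ERR cells (2,000 per well). Exposure lasted 17.5 hours at 37 C, followed by a 30-minute CellTiter-Fluor incubation and fluorescence reading.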

[14] = qHTS assay to identify small molecule antagonists of the estrogen related receptor signaling pathway with the pleiotropic PPARgamma coactivator (PGC) from Tox21 10K library (AID 1224841; call rule not given here; note: series mostly up to about 92 µM; actives are mostly falling curves and most rising ones were filed inactive; nearly all actives have a fitted effect of over 50% in size)
Method in brief: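 Compound exposure ran 18 hours at 37 C in PGC/ERR cells (2,000/well) that had first rested 6 hours in a 37 C/5% CO2 incubator. Luciferase activity was then detected with One-Glo after a 30-minute room-temperature step.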

[15] = qHTS assay to identify small molecule antagonists of the estrogen related receptor (ERR) signaling pathway - cell viability counter screen (AID 1224818);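 note: series mostly up to about 46 µM; viability measured after 17.5 h of compound exposure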
Method in brief: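 Here, ERR cells are plated at 2,000 cells per well, allowed 6 h to attach, and treated with compounds in DMSO for 17.5 h at 37 C. CellTiter-Fluor is then added and fluorescence read after 30 min.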

[16] = qHTS assay to identify small molecule antagonists of the estrogen related receptor (ERR) signaling pathway (AID 1224819;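 note: luminescence from an ERR-driven luciferase reporter measured with One-Glo reagent; series mostly up to about 46 µM; nearly all actives have a fitted effect of over 50% in size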)
Method in brief: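 LOPAC library screened for antagonism as reduced One-Glo luminescence in ERR reporter cells (2,000/well). Compounds were added after 6 h pre-incubation and left 18 h at 37C; reading followed a 30 min room-temperature reagent step.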

[17] = qHTS assay to identify small molecule agonists of the estrogen related receptor (ERR) signaling pathway (AID 1224820)
Method in brief: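 Cells: ERR line from NTP, 2,000/well. Pre-incubation 6 h, 37 C/5% CO2. Compound (DMSO) pin transfer, 18 h 37 C. One-Glo, 30 min RT, luminescence.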

[18] = tested on: estrogen-related receptor alpha (ERRalpha) with PGC-1alpha coactivator, human; test: qHTS assay to identify small molecule antagonists of the estrogen related receptor signaling pathway with the pleiotropic PPARgamma coactivator (PGC) (AID 1224821; calls by dose curve)
Method in brief: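 Luminescent read-out (One-Glo, 30 min at room temperature) following 18 h treatment of PGC/ERR cells at 37 C with compounds delivered in DMSO. Cells had settled 6 h at 37 C/5% CO2 before dosing.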

[19] = qHTS assay to identify small molecule agonists of the estrogen related receptor signaling pathway with the pleiotropic PPARgamma coactivator (PGC) (AID 1224823)
Method in brief: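 Steps: plate PGC/ERR cells at 2,000 cells/well; incubate 6 h, 37 C/5% CO2; pin-transfer compounds (DMSO); incubate 18 h, 37 C; add One-Glo; 30 min RT; read luminescence.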

[20] = qHTS assay to identify small molecule agonists of the estrogen related receptor signaling pathway with the pleiotropic PPARgamma coactivator (PGC) from Tox21 10K library (AID 1224842); note: nearly all actives have a fitted effect of over 15% in size
Method in brief: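 Luminescence from One-Glo (30 min, room temperature) measured after PGC/ERR cells had 18 h at 37 C with pinned compound (23 nL in DMSO). Cells had been seeded at 2,000 per well and pre-incubated 6 h.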

Chain of Luciferin 4-monooxygenase (Photinus pyralis) (P08659 whole entry, looked up): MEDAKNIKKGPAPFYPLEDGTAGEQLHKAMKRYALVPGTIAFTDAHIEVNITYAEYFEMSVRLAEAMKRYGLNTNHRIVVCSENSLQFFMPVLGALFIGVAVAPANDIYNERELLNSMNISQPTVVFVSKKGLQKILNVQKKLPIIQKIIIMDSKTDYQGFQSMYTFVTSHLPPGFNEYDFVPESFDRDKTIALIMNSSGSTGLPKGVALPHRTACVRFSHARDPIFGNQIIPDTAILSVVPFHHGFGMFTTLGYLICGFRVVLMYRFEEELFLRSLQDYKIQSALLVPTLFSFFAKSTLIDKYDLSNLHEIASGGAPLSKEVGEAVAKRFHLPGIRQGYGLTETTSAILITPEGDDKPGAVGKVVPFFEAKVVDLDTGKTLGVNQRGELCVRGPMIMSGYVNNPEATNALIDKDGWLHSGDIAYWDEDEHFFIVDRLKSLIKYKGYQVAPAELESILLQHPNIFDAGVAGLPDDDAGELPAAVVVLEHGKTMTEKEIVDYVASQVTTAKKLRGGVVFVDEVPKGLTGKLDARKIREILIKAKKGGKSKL
Chain of Nuclear receptor subfamily 1 group I member 3 (Homo sapiens) (Q14994 whole entry, looked up): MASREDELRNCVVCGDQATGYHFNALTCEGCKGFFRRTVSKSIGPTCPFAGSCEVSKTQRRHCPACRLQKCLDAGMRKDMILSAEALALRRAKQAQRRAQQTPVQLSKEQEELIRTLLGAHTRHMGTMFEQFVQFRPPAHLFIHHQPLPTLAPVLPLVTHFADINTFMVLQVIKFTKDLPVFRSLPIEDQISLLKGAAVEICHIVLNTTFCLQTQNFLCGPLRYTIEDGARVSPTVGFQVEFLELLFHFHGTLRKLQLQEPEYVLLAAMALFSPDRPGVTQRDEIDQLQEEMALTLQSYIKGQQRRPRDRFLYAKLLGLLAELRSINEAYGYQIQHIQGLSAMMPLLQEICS
Chain of Retinoic acid receptor RXR-alpha (Homo sapiens) (P19793 whole entry, looked up): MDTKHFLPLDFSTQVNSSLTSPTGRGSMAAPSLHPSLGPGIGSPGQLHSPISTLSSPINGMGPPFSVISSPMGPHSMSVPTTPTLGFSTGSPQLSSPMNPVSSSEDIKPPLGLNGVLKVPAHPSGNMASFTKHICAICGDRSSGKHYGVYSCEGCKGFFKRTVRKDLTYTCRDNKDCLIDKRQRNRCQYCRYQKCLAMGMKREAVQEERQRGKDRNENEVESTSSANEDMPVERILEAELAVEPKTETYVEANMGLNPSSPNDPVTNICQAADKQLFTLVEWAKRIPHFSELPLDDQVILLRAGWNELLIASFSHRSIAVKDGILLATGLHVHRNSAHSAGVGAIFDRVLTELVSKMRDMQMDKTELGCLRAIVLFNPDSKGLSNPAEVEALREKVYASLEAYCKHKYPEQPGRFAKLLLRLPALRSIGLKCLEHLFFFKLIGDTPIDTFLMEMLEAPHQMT

SMILES	Potency [1]	Potency [2]	outcome [3]	Potency [4]	Potency [5]	outcome [6]	Potency [7]	Potency [8]	Potency [9]	Potency [10]	Potency [11]	Potency [12]	Potency [13]	Potency [14]	outcome [15]	outcome [16]	outcome [17]	outcome [18]	outcome [19]	outcome [20]
CC(C(=O)O)c1ccc(CC2CCCC2=O)cc1 (centres undefined)	inactive	inactive	inactive	inactive	inactive	inactive	inactive	inactive	inactive	inactive	inactive	inactive	inactive							
OC[C@]1(O)OC[C@@H](O)[C@H](O)[C@@H]1O	inactive	inactive	inactive	inactive	inactive		inactive	inactive	inactive	inactive	inactive	inactive								
c1cnc(N2CCN(Cc3ccc4c(c3)OCO4)CC2)nc1	inactive	inactive	inactive	inactive	inactive	inactive	inactive	inactive	inactive	inactive	inactive	inactive	inactive							
Cc1ccc(Cl)cc1Cl	inactive	inactive	inactive	inactive	inactive		inactive	inactive	inactive	inactive	inactive	inactive	inactive	inactive						
CC(=O)OCC(CCn1cnc2cnc(N)nc21)COC(C)=O	inactive	inactive	inactive	inactive	inactive		inactive	inactive	inactive	inactive			inactive		inactive					
Brc1c(NC2=NCCN2)ccc2nccnc12	inactive	inactive	inactive	inactive	inactive	inactive	inactive		inactive	inactive	inactive	inactive	inactive	inactive		inactive	inactive	inactive	inactive	inactive
Cc1nc2c([nH]1)c(=O)n(C)c(=O)n2Cc1ccco1	inactive	inactive	inactive	inactive	inactive	inactive	inactive	inactive	inactive	inactive	inactive	inactive	inactive							
CCN1CCC[C@H]1CNC(=O)c1cc(S(N)(=O)=O)ccc1OC	inactive	inactive	inactive	inactive	inactive	inactive	inactive	inactive	inactive	inactive	inactive	inactive	inactive							
O=c1n(CCO)c(=O)n(CCO)c(=O)n1CCO	inactive	inactive	inactive	inactive	inactive		inactive	inactive	inactive	inactive	inactive	inactive	inactive							
O=C1NC(=O)[C@@]2(CCOc3ccc(F)cc32)N1	inactive	inactive	inactive	inactive	inactive	inactive	inactive	inactive	inactive	inactive			inactive		inactive					
O=C(CCCN1CCC(O)(c2cccc(C(F)(F)F)c2)CC1)c1ccc(F)cc1	inactive	inactive	inactive	inactive	inactive	inactive	inactive	inactive	inactive	inactive	inactive	inactive	inactive		inactive		inactive	inactive	inactive	inactive
CCOC(=O)Nc1ccc(NCc2ccc(F)cc2)nc1N	inactive	inactive	inactive	inactive	inactive	inactive	inactive	inactive	inactive	inactive	inactive	inactive	inactive	inactive			inactive	inactive	inactive	inactive
CC(C[N+](C)(C)C)OC(N)=O (centres undefined)	inactive	inactive	inactive	inactive	inactive	inactive	inactive	inactive	inactive	inactive	inactive	inactive	inactive	inactive		inactive	inactive	inactive	inactive	inactive
COC(=O)[C@@H](N)Cc1ccc(O)c(O)c1	inactive	inactive	inactive	inactive	inactive	inactive	inactive	inactive	inactive	inactive			inactive	inactive		inactive	inactive	inactive	inactive	inactive
CCCCOCCOCCOCc1cc2c(cc1CCC)OCO2	inactive	inactive	inactive	inactive	inactive	inactive	inactive		inactive	inactive	inactive	7.79 µM (active) and 11.9 µM (active)	inactive		inactive					
